Measured values taken from the supplement of paper PMC10338343.
± gives the standard deviation.

Test system: MILI (PIWIL2) piRISC loaded with L1MC piRNA (26 nt)
Assay: pre-steady-state target cleavage rate (min^-1); guide: L1MC piRNA 5'p-UAACUAAAUACUAUGCAAGCUGUAGG; MIWI and MILI are mouse PIWI proteins and EfPiwi is from a freshwater sponge; tags in brackets are library labels; higher = faster piRNA-guided slicing of the target
Outline: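 Three pooled Cleave-'n-Seq trials supplied the data, with k3 capped at 0.0001 min^-1. In each, […] transcribed, DNA-blocked target RNA library and 1 nM active affinity-purified piRISC with one synthetic guide reacted in HEPES–potassium acetate buffer at 33 °C for 0–8 or 0–960 min, with or without 500 nM GTSF1 partner protein. Uncleaved targets were sequenced and normalised to depth and to weakly complementary targets. A burst-and-steady-state fit provided the pre-steady-state cleavage rate.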

[1] = auxiliary factor: 500 nM mouse GTSF1
[2] = auxiliary factor: none (no GTSF1)
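Also: 1 nM active piRISC with 0.1 nM target library at 33 °C single turnover.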

| Sequence | pre-steady-state target cleavage rate [1] | pre-steady-state target cleavage rate [2] |
| --- | --- | --- |
| UCCUGCUACACCUUGCAUAGAAUUUAGUUA | 0.0952 ± 0.037 |  |
| UCCUGGAUGUGCUUGGAUAGUAUUUUGUUA | 0.0685 ± 0.02 |  |
| UCCUGCUACAGCUUGCAUACUAUAUAGUUA | 0.0515 ± 0.015 |  |
| UCCUGGAACAGCUUGCUUAGUAUUUUCAAA | 0.0287 ± 0.011 |  |
| UCCUGGAUGAGCAUGCAUAGUAUUUACAAA | 0.0679 ± 0.018 |  |
| UCCUGGAUGUCGAACGAUAGUAAUAAGUUA | < 0.0001 |  |
| UCCUGGAUGUCGAUGCAUAGUAUUUAGUCUA | 0.0115 ± 0.0055 |  |
| UCCUGGUACAGCUUGCAUUGUAUUUAGAAA | 0.0202 ± 0.0075 |  |
| UCCUGGAUCACCUUCCAUAGUAUUUAGUUA | 0.0405 ± 0.012 |  |
| UCCUGGAACAGCUUGCAUAGUUUAUAGUUA | 0.029 ± 0.0097 |  |
| UCCUGGAUGUCGAAGCAUAGUAAAAUCAAA [g9:g16:cont:t1A] |  | < 0.0001 |
| UCCUCCUACAGCAACCAUAGUAUUUAGUAA | 0.255 ± 0.043 |  |
| UCCUGGAUGUCGAACGUAUGUAUUUCAGUUA |  | < 0.0001 |
| UCCUGCUACUGCUUGCAUAGUAUUUAGAUA | 0.0911 ± 0.022 |  |
| UCCUGGAUGUCCUUGCAUAGUAAUUUGUUA | 0.0222 ± 0.0085 |  |
| UCCUGGAUGUCGAUGGAUUGUAUUUAGUUA |  | < 0.0001 |
| UCCUGGAUCACCUUGCAUAGUAUAUAGUUA | 0.227 ± 0.041 |  |
| UCCUGGAUGAGCUUGCAUAGUUUUAAGUUA | 0.0195 ± 0.0084 |  |
| UCCUGGAUGUGCUUGGAUACUAUUUAGUUA | 0.0156 ± 0.0061 |  |
| UCCUCCUAGAGCUUGCAUAGUAUUUAGAAA | 0.069 ± 0.016 |  |
| UCCUGGAACUGCUUGCAUAGUAUUUACAAA | 0.0945 ± 0.022 |  |
| UCCUGCUACACGAUGCAUAGUAUUUUCAAA | 0.117 ± 0.034 |  |
| UCCUGGAUGAGCUUGCAUAGUAUUAACAAA | 0.00849 ± 0.0045 |  |

| Sequence | pre-steady-state target cleavage rate [1] | pre-steady-state target cleavage rate [2] |
| --- | --- | --- |
| UCCUGGAUGUCCUUGGAUACUAUUUAGUUA | 0.0119 ± 0.0061 |  |
| UCCUGGAUGUCGUUGCAUAGUUUAUAGUUA |  | 0.0036 ± 0.0028 |
| UCCUGGAUGAGCUAGCAUAGUAUUUACAAA | 0.0471 ± 0.015 |  |
| UCCUGGAACAGGUUGCAUAGUAUUUUCAAA | 0.0435 ± 0.012 |  |
| UCCUGCUACAGCUUGCAUAGUUAUUACAAA | 0.00534 ± 0.0038 |  |
| UCCUGGAUCAGCUAGCAUAGUAUUUACAAA | 0.127 ± 0.023 |  |
| UCCUGGAACAGGAAGCAUAGUAUUUUCAAA | 0.00836 ± 0.0043 |  |
| UCCUGCUACACCUUGCAUAGUAUUUACAAA | 0.144 ± 0.039 |  |
| UCCUGGAUGUCCUUGCAUAAUAUUUAGUUA | 0.0892 ± 0.015 |  |
| UCCUGGAUGUCGAACGUUAGUAUUUACAAA |  | < 0.0001 |
| UCCUGGAUCAGCUUGCAAUCUAUUUACAAA |  | < 0.0001 |
| UCCUGGAUGUGCUUGCUUUGUAUUUAGUUA | 0.0124 ± 0.0051 | 0.00696 ± 0.0024 |
| UCCUGGAUCAGCUUGCAUAGUAUUCUAGUUA | 0.239 ± 0.034 | 0.00658 ± 0.0024 |
| UCCUGGUACAGCUUGCAUAGUAUUUCAGUUA | 0.21 ± 0.078 | 0.00397 ± 0.0039 |
| UCCUGGAACAGCUUGCUUAGUUUUUAGUUA | 0.0579 ± 0.012 | 0.00375 ± 0.0024 |
| UCCUGGAUGUGCUUGCAUAGUGAUUUAGUUA | 0.00833 ± 0.0042 | 0.007 ± 0.0031 |
| UCCUGGUACAGCUUGAUAGUAUUUAGUUA | 0.0803 ± 0.011 | 0.00786 ± 0.0031 |
| UCCUGGAUGUCCUUGCAAAGUUUUUAGUUA | 0.0117 ± 0.0048 | 0.00553 ± 0.0019 |
| UCCUGCUACAGCUUGCAAAGAAUUUAGUUA | 0.0168 ± 0.0052 | 0.00324 ± 0.0017 |
| UCCUGGAUGUCCUUGCAAAGUAUUUAGUAA | 0.0311 ± 0.0099 | 0.00418 ± 0.0019 |
| UCCUGGAUGUCCUUUCAUAGUAUUUAGUUA | 0.0723 ± 0.011 | 0.00458 ± 0.0022 |
| UCCUGGAUCAGGUUGCAUAGUAUUUAGUUA | 0.182 ± 0.02 | 0.00807 ± 0.0024 |
| UCCUGGAUGUCCUUGCAUAGUCAUUUAGUUA | 0.00722 ± 0.0051 | 0.00338 ± 0.003 |

| Sequence | pre-steady-state target cleavage rate [1] | pre-steady-state target cleavage rate [2] |
| --- | --- | --- |
| UCCUGGAUGUCGUUGCAUAGUAUUUAGUUUA | 0.178 ± 0.018 | 0.0103 ± 0.0039 |
| UCCUGGAUGAGCUAGCAUAGUAUAUAGUUA | 0.242 ± 0.034 | 0.0046 ± 0.0022 |
| UCCUGGAUGUCGAAGGCAUAGUAUUUAGUUA | 0.0371 ± 0.0065 | 0.00443 ± 0.0024 |
| UCCUGGUACACGAUGCAUAGUAUUUAGUUA | 0.252 ± 0.058 | 0.00395 ± 0.0035 |
| UCCUGGAUGUCGAUGCAUAGUAUUAAGUUA | 0.122 ± 0.017 | 0.0035 ± 0.0025 |
| UCCUGGAUCAGCUUGCAUACUAAUUAGUUA | 0.0215 ± 0.0055 | 0.00367 ± 0.0023 |
| UCCUGGAUGUCCUUGCAUAGUAUUCAGUUA | 0.0755 ± 0.018 | 0.00338 ± 0.0028 |
| UCCUGGAUGUCGUUGCAUAGUAUUUCAGUUA | 0.0621 ± 0.017 | 0.00397 ± 0.0033 |
| UCCUCGUACAGCUUGCUUAGUAUUUAGUUA | 0.286 ± 0.016 | 0.00785 ± 0.0024 |
| UCCUGGAUGUCGUUGCAAAGUAUAUAGUUA | 0.0166 ± 0.0054 | 0.00471 ± 0.0027 |
| UCCUGGAUGAGCUAGCAUAGUAUUAAGUUA | 0.226 ± 0.023 | 0.00417 ± 0.0024 |
| UCCUGGAUGAGCUUGCAAUGUAUUUAGUUA | 0.0269 ± 0.0097 | 0.00445 ± 0.0026 |
| UCCUGGAUGUCCUUGCAUAGUUUUAAGUUA | 0.0115 ± 0.0059 | 0.00312 ± 0.0026 |
| UCCUGCUACAGCUUGCUAUGUAUUUAGUUA | 0.0638 ± 0.017 | 0.00522 ± 0.0021 |
| UCCUGGAUGAGCUUGGUUAGUAUUUAGUAA | 0.175 ± 0.027 | 0.0063 ± 0.0023 |
| UCCUGGAACACCUUGGAUAGUAUUUAGUUA | 0.153 ± 0.021 | 0.00568 ± 0.0025 |
| UCCUGGAUCAGCUUGCUUAGUAUAUAGUUA | 0.234 ± 0.014 | 0.00803 ± 0.0031 |
| UCCUGGAUGAGCUUGCAUAGAUAUUUAGUUA | 0.00786 ± 0.0038 | 0.00424 ± 0.0022 |
| UCCUGGAUGUGCUUGCAUAGUAGUUUAGUUA | 0.0704 ± 0.017 | 0.00921 ± 0.0027 |
| UCCUGGAUGAGCUUGGAUAGUAUAUAGUUA | 0.122 ± 0.017 | 0.00462 ± 0.0024 |
| UCCUGGAUGAGGUUGCUUAGUAUUUAGUUA | 0.12 ± 0.01 | 0.0107 ± 0.0022 |
| UCCUGGAUGAGCUUGCAUUGUAAUUAGUUA | 0.0683 ± 0.013 | 0.0035 ± 0.0031 |
